Data taken from the supplement of paper PMC3334620.
Over roughly 33,000 sequences, “E-score (-0.5 to 0.5)” has its median near -0.012; the highest 2% begin near 0.27. The list comes from a sample in which the highest values are over-represented; it also holds similar and randomly drawn sequences.

Target: T1, Vhr1 (UniProt P40522)
T1 sequence: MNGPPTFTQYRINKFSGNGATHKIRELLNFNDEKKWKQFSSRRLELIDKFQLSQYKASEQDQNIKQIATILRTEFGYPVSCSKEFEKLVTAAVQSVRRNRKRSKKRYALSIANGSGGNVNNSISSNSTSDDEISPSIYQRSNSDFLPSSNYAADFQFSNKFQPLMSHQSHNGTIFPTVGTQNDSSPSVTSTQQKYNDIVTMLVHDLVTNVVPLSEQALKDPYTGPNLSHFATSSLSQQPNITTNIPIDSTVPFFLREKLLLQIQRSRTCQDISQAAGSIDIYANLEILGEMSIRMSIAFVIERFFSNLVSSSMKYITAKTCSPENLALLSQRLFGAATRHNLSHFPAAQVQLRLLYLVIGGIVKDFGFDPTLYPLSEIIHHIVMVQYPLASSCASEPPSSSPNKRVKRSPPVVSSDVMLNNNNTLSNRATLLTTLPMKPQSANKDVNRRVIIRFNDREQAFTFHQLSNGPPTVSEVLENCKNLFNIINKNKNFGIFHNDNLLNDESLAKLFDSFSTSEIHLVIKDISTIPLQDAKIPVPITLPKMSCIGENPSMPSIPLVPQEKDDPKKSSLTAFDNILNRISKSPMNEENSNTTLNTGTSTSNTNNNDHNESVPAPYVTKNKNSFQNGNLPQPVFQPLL
Assay: PBM E-score (8-mer binding enrichment) (E-score (-0.5 to 0.5)); higher = stronger / more preferred TF binding
Settings: protein concentration: 200 nM; construct: GST-full length
Procedure, shortened: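 Full-length yeast transcription factors or their DNA-binding domains, GST-tagged and expressed with PURExpress, were applied at about 100-200 nM to universal all-10-mer Agilent arrays. These arrays had been made double-stranded by primer extension on fresh or once-stripped slides. Detection used fluorescent anti-GST, normalisation used masliner, and E-scores for ungapped eight-base words pooled with reverse complements came from the Universal PBM Analysis Suite.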

Sequence	PBM E-score
GACTACTA	0.328
CCCGCCCA	0.301
GAAGAAAA	-0.221
ACTAAACG	-0.0382
ACAATATG	0.325
CCAGGCAA	-0.034
AACGACGC	-0.0318
AGTTGGAT	0.127
ACACAGCC	0.232
GCCCATGA	0.262
CGGAGTGC	0.139
CAGTCGTA	0.132
AACCTCTC	-0.172
CTAGCAAA	0.00326
CTCATATC	0.203
ATAGTCAA	0.165
AGTTACAT	-0.043
AGAATTAA	-0.301
AGTTAGTA	0.137
CGCGGGGA	0.292
CGGACTAA	0.102
CCGACTTA	-0.0517
CAGATTCA	-0.232
CAGAGTGA	0.0508

Sequence	PBM E-score
GAGGGCAC	-0.205
GGAAAGCC	-0.0802
AATCTAGC	-0.218
GTGGCTTA	-0.111
CGCACCAA	0.143
GGGGGTGA	0.132
ATCATGAC	0.335
CTCATGAA	0.0223
GGTCATCA	0.136
AGGTGACA	0.0488
GCGTTAAA	-0.0751
CCCCATGC	-0.0398
ACATGACA	0.206
ACAGTCAA	0.0811
GCTCATAA	0.0821
ATTAGTTG	0.0201
CCTCAGTC	0.0647
AGGAATCC	0.119
GAAACACA	0.0985
CGCAATCC	-0.0979
CTGACTAA	0.359
CAAGAGTC	0.296
ACATATCG	0.191
CCGAGTCG	0.336

Sequence	PBM E-score
AGTAATCG	0.141
CTCACCCA	0.342
CACTCAGC	0.044
ATATATAT	0.324
ACCAACAT	0.157
ACGGACTC	-0.0189
AACTGCTG	-0.0272
GCCACCAC	-0.0307
ATCAATCA	0.248
CATACCCC	0.105
GCCCGCCA	0.13
CACTCACA	0.264
CGAGCTCC	-0.102
AAGAGTCC	-0.149
AATGAGAC	-0.113
ACTGACTG	0.0572
CTACTATA	0.168
CAATCACC	0.238
CTCCGGAC	0.0766
ATGAGTTC	0.00071
ATTCATTC	0.165
CGGAGTAA	0.0314
CGATTTTA	-0.0769
GATTCCGC	0.216

Sequence	PBM E-score
ATTCTGGG	-0.107
AATATATT	0.284
ACTCACCT	0.244
AGAACGAC	0.00162
AATCACGA	0.159
AGTCAGCA	0.346
CACACACC	0.235
CCAATTCC	-0.0792
ATTCGGCC	0.0234
AGTAGTAG	0.0116
CCGAATCG	0.101
AATTCGCG	-0.02
CTAGCTGA	0.0125
ACAGTTGG	-0.02
CAAATTGA	-0.124
ACGGAGTG	0.00137
CGGAATAA	-0.0766
ACTGTTGG	0.034
GATTTTGA	0.0345
ATACCCAC	0.176
CGCGGTCC	-0.137
ACTCCGAA	0.116
ATATTGGG	-0.038
ATAACTCG	0.0214

Sequence	PBM E-score
GAGTAACA	0.286
ACTCCGAG	0.357
GTGTATCA	0.275
AAACCATC	0.273
GACTCCAC	0.346
ACATGACG	-0.0758
GCCCCACC	0.265
GACTCGCC	0.276
GTCTGTGA	0.235
AGTCACCA	0.426
CTTCTTAC	-0.221
TACGTTGA	0.0682
TACGCCAA	-0.241
ACGAGTCC	0.0781
GACTCATC	0.452
CTCACCAA	0.265
AGCTGCCT	-0.219
ACTCGCTC	0.282
GATTATAC	0.213
AACTCATA	0.141
AGGATGAG	0.225
ATTTGGTG	-0.068
CAGTCGGA	0.0502
CTCTCATC	-0.131

Sequence	PBM E-score
CAGTCATA	0.291
CCCATGGG	0.285
ACAATATA	0.221
ACTGAGTG	0.0665
CGAGTCTA	-0.0817
CTGACTAC	0.361
GCCCACCA	-0.125
ACATAGTG	0.314
AACTCACA	0.202
GTGGGACA	0.0875
CAGACTCC	-0.0111
AATGACGC	0.00169
CCTGAGGC	-0.096
ATGCATGC	-0.0419
TCAATTGA	-0.0329
CATGCTGA	0.275
GTCACACA	0.303
TCAAGCGA	-0.0594
GTGGGTGA	0.331
ACGAGTTG	0.0198
ACAGGTCC	-0.195
AATGACTA	0.353
CTGGGTGA	0.275
CCGAGAGC	-0.0932

Sequence	PBM E-score
ACCCTAAT	-0.0655
CAAGAGCG	0.0553
CAAGACTA	-0.0514
CTGACTGC	0.298
GCACCGCA	0.0151
ACGACTAG	0.162
ATGATTGG	0.178
AATGCGCG	0.193
ACTCACTG	0.265
CCCCGCCA	0.398
CCTGAGTA	0.205
GTGATTTA	0.321
GAATCAAC	0.247
AGAAAATA	-0.0162
TAGAGTAA	-0.082
ACCATAGG	0.0531
ACATGAGA	0.273
TCTAGTCA	0.218
GATGATCA	0.285
ACTGCGAG	0.0985
GCGAGTCA	0.455
AGGTGACG	-0.0476
GATGATTA	0.337
ACTCGCCT	0.0445

Sequence	PBM E-score
AAGCAAGT	-0.0526
AAGATTTG	-0.09
AGACTGTG	-0.0209
CCGGCCGG	0.282
CTACATAC	0.0864
GGAACCAA	0.171
CGAACCAG	0.0659
ATTCGGCG	-0.00502
ACAGTGGG	-0.133
GATCAACA	-0.0766
AAAATAAT	0.0747
GGTCGCAC	0.0284
CGGGTGAC	0.143
ACGCGATG	0.148
ATTAGCAA	0.124
GTTCACTA	-0.133
ATCATGAG	0.235
AAAGGCGC	-0.0831
ATGTCTCC	0.175
GATTCTCA	0.078
ATAGGCCA	-0.159
ATTCGATG	0.0921
CCCTTCTA	-0.218
GTAATGTA	-0.131
